# Data from the supplement of paper PMC10849652.
# Of roughly 8,800 targets only a part is listed; those with a hit were picked by preference. About 0.5% of all pairs of compound and target were hits. Values without a mark were called inactive.
# Key:
# Assay in all cases: log2 fold change, soluble protein after heating vs DMSO (PISA); higher = thermal stabilisation; K562 lysate, 10 uM; active = over 0.2 and 3.5 SD of the protein, either way, in both replicates (recomputed)
# erlotinib = compound: C#Cc1cccc(Nc2ncnc3cc(OCCOC)c(OCCOC)cc23)c1 [erlotinib]
# How it was run: (§1)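 Values give the log-two fold change in thermal stability against solvent controls, from duplicates. Crude K562 extract at 1 mg/mL protein, made by dounce homogenisation in PBS pH 7.4 with 1 mM MgCl2, was treated with 10 μM compound for 30 min. After 3 min heating across 48°C-58°C, aliquots were pooled, adjusted to 0.5% NP-40 at 4°C and centrifuged at 21,000xg for 90 min. The supernatant was measured by TMTpro 16plex LC-MS/MS with channel sums equalised.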
# [1] = compound: C/C(=N\NC(=O)C1=CC(=CC=C1)S(=O)(=O)N2CCOCC2)/C3=C(C=CC(=C3)Cl)O
# How it was run: as §1
# [2] = compound: C1=CC(=CC=C1C2=NC3=C(N2)C=C(C=C3)C(=O)N)OC4=CC=C(C=C4)Cl
# How it was run: as §1
# [3] = compound: C1=CC2=C(C=CC(=C2)/C=C\3/C(=O)NC(=NCC4=CC=CS4)S3)N=C1
# How it was run: as §1
# [4] = compound: C1=CC2=NC=CN=C2C=C1/C=C/3\C(=O)NC(=O)S3
# How it was run: as §1
# [5] = compound: C1=CC=C(C=C1)C2=NC(=C(N2)C3=CC=NC=C3)C4=CC(=C(C=C4)Cl)O
# How it was run: as §1
# [6] = compound: C1=CC=C2C(=C1)C3=NNC4=CC=CC(=C43)C2=O
# How it was run: as §1
# [7] = compound: C1CCN(C1)C(=O)NC2=CC=CC(=C2)NC3=NC=C(C(=N3)NCCC4=CN=CN4)Br
# How it was run: as §1
# [8] = compound: C1CN(CCC1(CC2=CC=C(C=C2)Cl)N)C3=NC=NC4=C3C=CN4
# How it was run: as §1
# IRAK-1-4 Inhibitor I = compound: C1COCCN1CCN2C3=CC=CC=C3N=C2NC(=O)C4=CC(=CC=C4)[N+](=O)[O-] [IRAK-1-4 Inhibitor I]
# How it was run: as §1
# ibrutinib = compound: C=CC(=O)N1CCC[C@@H](n2nc(-c3ccc(Oc4ccccc4)cc3)c3c(N)ncnc32)C1 [ibrutinib]
# How it was run: as §1
# [9] = compound: CC(=O)c1cnc2ccc(-c3cc(Cl)c(O)c(Cl)c3)nc2c1N[C@H]1CC[C@H](CN(C)C)CC1
# How it was run: as §1
# ralimetinib = compound: CC(C)(C)Cn1c(N)nc2ccc(-c3[nH]c(C(C)(C)C)nc3-c3ccc(F)cc3)nc21 [ralimetinib]
# How it was run: as §1
# [10] = compound: CC(C)(O)CC(=O)NCCn1ccc2ncnc(Nc3ccc(Oc4cccc(C(F)(F)F)c4)c(Cl)c3)c21
# How it was run: as §1
# [11] = compound: CC(C)C1=C2N=C(C=C(N2N=C1)NCC3=CC=CC=C3)NCCCCCCN
# How it was run: as §1
# [12] = compound: CC1=C(C(CC(=O)N1)C2=CC=C(C=C2)C(F)(F)F)C(=O)NC3=C(C=C4C(=C3)C=NN4)F
# How it was run: as §1
# [13] = compound: CC1=C(C2=C(C=C1)C(=O)C3=CC=CC=C3N2CCCN)C
# How it was run: as §1
# [14] = compound: CC1=C(C=C(C=C1)NC(=O)C2=CC(=CC=C2)C(C)(C)C#N)NC3=CC4=C(C=C3)N=CN(C4=O)C
# How it was run: as §1
# [15] = compound: CC1=C(C=C(C=C1)NC(=O)C2=CC(=CC=C2)N(C)C)NC(=O)C3=CC=C(C=C3)O
# How it was run: as §1
# [16] = compound: CC1=CC=C(C=C1)SC2=C3C=C(SC3=CN=C2)C(=O)N
# How it was run: as §1
# UniProt Q6P4F2, sequence (Q6P4F2 whole entry, looked up): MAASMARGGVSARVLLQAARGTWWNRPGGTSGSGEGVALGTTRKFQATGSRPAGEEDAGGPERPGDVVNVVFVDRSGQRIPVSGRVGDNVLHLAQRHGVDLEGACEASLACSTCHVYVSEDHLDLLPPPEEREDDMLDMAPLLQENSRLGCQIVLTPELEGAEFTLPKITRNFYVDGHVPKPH
# UniProt Q9Y285, sequence (Q9Y285 whole entry, looked up): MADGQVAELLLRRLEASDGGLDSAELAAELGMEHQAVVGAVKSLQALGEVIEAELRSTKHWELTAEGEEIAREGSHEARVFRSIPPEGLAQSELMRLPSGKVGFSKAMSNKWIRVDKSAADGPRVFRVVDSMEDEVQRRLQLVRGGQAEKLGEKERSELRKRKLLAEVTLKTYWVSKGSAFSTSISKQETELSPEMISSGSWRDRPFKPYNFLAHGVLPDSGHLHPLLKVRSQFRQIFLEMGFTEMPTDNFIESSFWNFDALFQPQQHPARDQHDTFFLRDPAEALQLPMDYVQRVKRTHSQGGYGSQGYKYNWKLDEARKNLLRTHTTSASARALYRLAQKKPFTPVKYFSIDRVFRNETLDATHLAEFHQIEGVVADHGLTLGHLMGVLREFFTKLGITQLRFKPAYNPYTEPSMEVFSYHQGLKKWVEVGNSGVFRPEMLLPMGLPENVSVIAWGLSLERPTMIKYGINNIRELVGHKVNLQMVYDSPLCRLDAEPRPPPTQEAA
# UniProt Q15723, sequence (Q15723 whole entry, looked up): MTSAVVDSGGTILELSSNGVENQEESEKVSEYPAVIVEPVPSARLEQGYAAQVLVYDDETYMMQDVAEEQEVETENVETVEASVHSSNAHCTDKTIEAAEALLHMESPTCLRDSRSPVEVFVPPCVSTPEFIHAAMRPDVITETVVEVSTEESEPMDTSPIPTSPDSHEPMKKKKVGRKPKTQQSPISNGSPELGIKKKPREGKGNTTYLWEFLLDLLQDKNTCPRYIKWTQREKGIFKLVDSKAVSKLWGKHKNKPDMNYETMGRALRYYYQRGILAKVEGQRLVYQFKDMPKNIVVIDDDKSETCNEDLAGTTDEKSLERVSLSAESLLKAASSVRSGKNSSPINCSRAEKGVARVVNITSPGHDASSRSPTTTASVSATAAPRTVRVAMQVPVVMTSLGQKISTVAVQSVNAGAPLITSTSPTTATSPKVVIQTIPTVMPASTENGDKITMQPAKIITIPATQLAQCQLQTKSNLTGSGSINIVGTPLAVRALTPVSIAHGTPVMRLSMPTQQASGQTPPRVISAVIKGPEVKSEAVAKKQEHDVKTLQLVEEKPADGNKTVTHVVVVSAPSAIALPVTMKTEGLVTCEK
# UniProt P23919, sequence (P23919 whole entry, looked up): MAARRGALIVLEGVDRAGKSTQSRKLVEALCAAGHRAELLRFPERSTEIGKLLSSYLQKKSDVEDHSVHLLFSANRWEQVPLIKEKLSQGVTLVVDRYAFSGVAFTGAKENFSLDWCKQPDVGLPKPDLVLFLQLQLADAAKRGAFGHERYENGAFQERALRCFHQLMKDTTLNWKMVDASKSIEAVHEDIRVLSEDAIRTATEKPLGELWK
# UniProt P0DPD7, sequence (P0DPD7 whole entry, looked up): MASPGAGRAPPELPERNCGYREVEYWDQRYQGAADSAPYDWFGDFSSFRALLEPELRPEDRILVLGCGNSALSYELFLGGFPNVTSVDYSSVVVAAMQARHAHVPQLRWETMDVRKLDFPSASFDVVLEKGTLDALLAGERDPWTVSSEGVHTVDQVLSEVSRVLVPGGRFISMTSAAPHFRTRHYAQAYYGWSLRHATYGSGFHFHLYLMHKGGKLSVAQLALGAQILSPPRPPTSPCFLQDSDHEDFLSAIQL
# UniProt P34913, sequence (P34913 whole entry, looked up): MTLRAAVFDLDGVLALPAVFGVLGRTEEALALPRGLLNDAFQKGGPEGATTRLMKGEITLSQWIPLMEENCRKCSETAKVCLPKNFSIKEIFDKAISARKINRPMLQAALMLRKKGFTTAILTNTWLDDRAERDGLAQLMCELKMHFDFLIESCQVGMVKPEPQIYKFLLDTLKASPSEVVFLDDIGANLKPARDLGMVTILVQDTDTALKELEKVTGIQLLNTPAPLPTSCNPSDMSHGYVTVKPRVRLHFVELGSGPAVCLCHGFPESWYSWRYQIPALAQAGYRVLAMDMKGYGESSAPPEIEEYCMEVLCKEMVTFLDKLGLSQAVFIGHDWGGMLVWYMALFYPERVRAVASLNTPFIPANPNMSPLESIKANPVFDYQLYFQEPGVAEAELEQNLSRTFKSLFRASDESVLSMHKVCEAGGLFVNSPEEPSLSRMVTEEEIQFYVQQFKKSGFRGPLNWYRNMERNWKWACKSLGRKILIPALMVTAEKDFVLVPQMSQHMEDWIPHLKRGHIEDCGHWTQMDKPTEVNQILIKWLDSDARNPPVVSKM
# UniProt Q96A65, sequence (Q96A65 whole entry, looked up): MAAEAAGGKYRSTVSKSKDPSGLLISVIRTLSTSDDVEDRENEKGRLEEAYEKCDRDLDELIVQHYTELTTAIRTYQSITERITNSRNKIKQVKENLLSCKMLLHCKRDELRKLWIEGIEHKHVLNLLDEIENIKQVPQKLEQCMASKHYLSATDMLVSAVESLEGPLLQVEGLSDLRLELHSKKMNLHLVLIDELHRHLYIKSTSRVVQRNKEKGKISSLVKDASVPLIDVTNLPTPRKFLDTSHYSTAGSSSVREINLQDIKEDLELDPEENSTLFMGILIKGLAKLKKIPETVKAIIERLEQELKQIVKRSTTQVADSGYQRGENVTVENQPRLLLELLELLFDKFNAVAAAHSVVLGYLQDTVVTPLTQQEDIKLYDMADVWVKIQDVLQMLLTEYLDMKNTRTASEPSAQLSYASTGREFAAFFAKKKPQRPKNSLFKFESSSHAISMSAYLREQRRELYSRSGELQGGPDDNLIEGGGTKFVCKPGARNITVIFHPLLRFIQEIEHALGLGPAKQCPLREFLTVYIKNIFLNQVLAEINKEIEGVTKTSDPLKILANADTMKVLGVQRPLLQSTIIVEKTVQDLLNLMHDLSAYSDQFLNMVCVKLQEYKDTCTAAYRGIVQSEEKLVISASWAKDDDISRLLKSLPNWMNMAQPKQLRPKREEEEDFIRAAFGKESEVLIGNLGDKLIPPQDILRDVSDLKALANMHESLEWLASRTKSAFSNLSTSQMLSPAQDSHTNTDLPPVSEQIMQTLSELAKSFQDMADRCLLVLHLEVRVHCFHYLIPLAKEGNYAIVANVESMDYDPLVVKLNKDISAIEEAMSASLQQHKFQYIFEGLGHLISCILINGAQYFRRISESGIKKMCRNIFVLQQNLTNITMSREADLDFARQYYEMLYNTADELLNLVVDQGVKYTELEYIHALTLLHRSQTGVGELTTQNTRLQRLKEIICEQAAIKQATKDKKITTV
# UniProt Q6P2E9, sequence (Q6P2E9 whole entry, looked up): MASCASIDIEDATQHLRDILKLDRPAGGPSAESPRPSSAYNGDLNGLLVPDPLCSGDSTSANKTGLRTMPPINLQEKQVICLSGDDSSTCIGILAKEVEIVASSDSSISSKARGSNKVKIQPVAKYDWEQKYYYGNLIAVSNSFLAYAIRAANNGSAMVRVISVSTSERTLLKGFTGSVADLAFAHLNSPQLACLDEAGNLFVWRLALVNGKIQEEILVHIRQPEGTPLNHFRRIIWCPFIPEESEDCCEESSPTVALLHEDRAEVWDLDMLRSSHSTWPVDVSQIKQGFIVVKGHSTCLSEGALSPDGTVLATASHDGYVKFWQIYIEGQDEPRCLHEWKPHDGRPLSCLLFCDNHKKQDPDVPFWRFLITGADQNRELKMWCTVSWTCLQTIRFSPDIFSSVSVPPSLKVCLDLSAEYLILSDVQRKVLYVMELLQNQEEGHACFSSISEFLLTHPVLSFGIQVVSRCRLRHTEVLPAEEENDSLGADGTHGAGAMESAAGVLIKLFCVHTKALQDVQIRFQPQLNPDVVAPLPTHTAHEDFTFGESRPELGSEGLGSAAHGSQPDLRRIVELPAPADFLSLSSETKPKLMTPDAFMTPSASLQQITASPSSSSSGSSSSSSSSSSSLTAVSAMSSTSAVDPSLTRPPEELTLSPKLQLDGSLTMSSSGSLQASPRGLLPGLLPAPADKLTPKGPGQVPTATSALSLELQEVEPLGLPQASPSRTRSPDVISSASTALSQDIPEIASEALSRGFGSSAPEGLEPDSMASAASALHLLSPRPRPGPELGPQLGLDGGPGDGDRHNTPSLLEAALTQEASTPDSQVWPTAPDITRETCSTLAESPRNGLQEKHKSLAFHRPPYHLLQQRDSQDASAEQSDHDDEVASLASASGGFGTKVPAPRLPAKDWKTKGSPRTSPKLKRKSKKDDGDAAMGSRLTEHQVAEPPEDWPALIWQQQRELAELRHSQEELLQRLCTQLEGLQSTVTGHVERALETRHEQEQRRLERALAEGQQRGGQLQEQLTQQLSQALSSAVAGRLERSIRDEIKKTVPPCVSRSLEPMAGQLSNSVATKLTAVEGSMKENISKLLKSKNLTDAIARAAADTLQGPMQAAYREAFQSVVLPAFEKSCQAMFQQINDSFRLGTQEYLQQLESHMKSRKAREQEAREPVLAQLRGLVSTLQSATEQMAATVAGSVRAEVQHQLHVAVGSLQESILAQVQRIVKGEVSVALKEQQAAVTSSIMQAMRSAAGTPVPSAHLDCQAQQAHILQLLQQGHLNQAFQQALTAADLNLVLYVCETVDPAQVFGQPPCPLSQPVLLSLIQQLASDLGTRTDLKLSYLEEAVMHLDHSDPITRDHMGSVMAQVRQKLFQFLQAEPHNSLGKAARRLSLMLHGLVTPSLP
# UniProt Q56P03, sequence (Q56P03 whole entry, looked up): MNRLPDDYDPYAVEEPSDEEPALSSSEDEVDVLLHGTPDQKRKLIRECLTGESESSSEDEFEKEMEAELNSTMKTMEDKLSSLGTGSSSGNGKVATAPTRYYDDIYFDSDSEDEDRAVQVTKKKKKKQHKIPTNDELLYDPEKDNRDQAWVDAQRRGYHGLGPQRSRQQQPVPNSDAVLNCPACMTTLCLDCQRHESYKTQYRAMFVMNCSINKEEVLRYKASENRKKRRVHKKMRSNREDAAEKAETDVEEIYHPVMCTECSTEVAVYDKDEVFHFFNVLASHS
Target,log2 fold change (erlotinib),log2 fold change [1],log2 fold change [2],log2 fold change [3],log2 fold change [4],log2 fold change [5],log2 fold change [6],log2 fold change [7],log2 fold change [8],log2 fold change (IRAK-1-4 Inhibitor I),log2 fold change (ibrutinib),log2 fold change [9],log2 fold change (ralimetinib),log2 fold change [10],log2 fold change [11],log2 fold change [12],log2 fold change [13],log2 fold change [14],log2 fold change [15],log2 fold change [16]
FARSA (UniProt Q9Y285),0.045,-0.001,-0.054,0.009,0,0.119,-0.005,0.009,-0.023,-0.018,-0.006,-0.02,0.048,0.025,0.06,-0.014,-0.063,0.055,0,0.006
DYRK1A (UniProt Q13627),-0.061,-0.057,-0.004,0.186,0.175,0.016,0.084,-0.008,-0.034,-0.046,-0.019,0.264 (active),-0.003,0.011,0.01,0.007,0.005,-0.007,-0.024,0.034
EAPP (UniProt Q56P03),0.012,0.349 (active),0.018,0.098,0.073,0.011,-0.094,0.024,0.103,-0.014,-0.105,0.025,-0.1,-0.059,-0.035,0.037,-0.037,-0.015,0.052,-0.042
ELF2 (UniProt Q15723),0.023,-0.136,0.059,-0.068,0.07,-0.036,-0.056,0.009,-0.022,-0.01,0.07,0.116,0.013,-0.038,0.006,-0.017,-0.066,0.035,0.022,-0.028
FDX2 (UniProt Q6P4F2),-0.051,0.063,0.044,0.065,-0.009,-0.041,-0.054,-0.402,-0.17,0.05,0.056,-0.025,-0.047,-0.194,-0.039,0.01,-0.018,0.015,0.05,0.006
EDC4 (UniProt Q6P2E9),0.002,-0.026,-0.022,0.001,0.006,-0.001,-0.02,-0.015,0.014,0.013,-0.001,0.001,0.028,-0.009,-0.011,0.004,-0.006,0.006,0,-0.019
EXOC4 (UniProt Q96A65),0.031,0.034,-0.065,0.031,0.012,-0.015,-0.026,-0.011,0.011,-0.009,-0.004,-0.011,0.014,-0.031,-0.003,-0.013,0.022,-0.031,0.02,0.002
EEF1AKMT4 (UniProt P0DPD7),0.057,0.097,0.073,0.025,0.039,-0.021,-0.081,-0.019,0.08,0.107,0.023,-0.012,-0.003,-0.053,0.003,-0.006,-0.055,-0.029,-0.029,0.069
ECH1 (UniProt Q13011),-0.041,-0.049,-0.022,0.002,-0.022,0.499 (active),0.232,-0.009,0.017,-0.007,-0.035,-0.02,0.064,-0.036,-0.033,0.04,-0.02,-0.017,-0.018,0.013
DTYMK (UniProt P23919),-0.013,0.025,0.01,-0.017,0.024,-0.016,0.004,0.01,-0.027,-0.028,0.027,-0.018,0.049,-0.015,0.023,-0.035,-0.005,-0.017,0.038,-0.002
EPHX2 (UniProt P34913),-0.024,0.133,0.156,0.036,-0.023,-0.014,0.014,0.077,-0.002,-0.014,0.051,-0.002,-0.001,-0.02,0.099,0.004,-0.006,0.11,0.06,0.051
FAM83A (UniProt Q86UY5),0,0.168,0.097,0.038,-0.054,-0.107,-0.031,-0.062,0.008,0.019,0.125,0.006,0.008,0.053,-0.06,0.018,0.023,0.035,-0.023,0.026
FOXK1 (UniProt P85037),0.014,-0.029,0.038,0.013,-0.057,-0.011,0.007,-0.036,0.013,-0.014,0.033,0.005,0.082,0.063,-0.011,0.018,0.007,-0.025,-0.001,0.011
ERLIN1 (UniProt O75477),-0.031,0.123,-0.17,0.072,-0.038,0.015,-0.02,-0.015,-0.046,-0.071,0.005,0.034,-0.011,0.038,-0.007,0.044,0.005,-0.052,-0.008,0.012
EWSR1 isoform 5 (UniProt Q01844),-0.135,-0.037,-0.1,0.012,0.015,0.037,0.015,-0.009,-0.028,0.018,-0.016,-0.026,-0.017,-0.011,0.038,-0.012,0.016,-0.023,-0.033,0
ENGASE (UniProt Q8NFI3),0.036,0,0.043,-0.069,0.008,0.002,-0.04,0.009,0.043,0.007,0.019,0.019,-0.02,0.012,-0.02,-0.002,0.012,-0.046,0.067,0
